The text below walks through data of PubChem BioAssay AID1851 (National Center for Advancing Translational Sciences (NCATS), 2009).

Screen size: about 16,000 compounds; about 5,700 (36%) were called active. Not shown: some 24% with an inconclusive outcome. The list shows a part of the results. Unmarked numbers belong to inactive results. Calls follow the shape of the dose curve; as a rule, active = well fitted curve in the direction sought with a large enough effect; inconclusive = small, poorly fitted or top-dose-only effect, or effect the other way; inactive = no such curve, though single readings can be large or run the other way.
% is scaled to controls: 0 for no effect and ±100 for the full control effect.

In the experiment the target is Cytochrome P450 1A2 (Homo sapiens) (UniProt P05177). As to the kind of experiment: Cytochrome panel assay with activity outcomes. Conditions: recombinant CYP, pro-luciferin dealkylation, luminescence, p450-cyp1a2; series mostly up to 57.1 µM; activity, negative = inhibition: at the top concentration.
Cytochrome P450 1A2 (Homo sapiens), sequence (P05177 whole entry, looked up): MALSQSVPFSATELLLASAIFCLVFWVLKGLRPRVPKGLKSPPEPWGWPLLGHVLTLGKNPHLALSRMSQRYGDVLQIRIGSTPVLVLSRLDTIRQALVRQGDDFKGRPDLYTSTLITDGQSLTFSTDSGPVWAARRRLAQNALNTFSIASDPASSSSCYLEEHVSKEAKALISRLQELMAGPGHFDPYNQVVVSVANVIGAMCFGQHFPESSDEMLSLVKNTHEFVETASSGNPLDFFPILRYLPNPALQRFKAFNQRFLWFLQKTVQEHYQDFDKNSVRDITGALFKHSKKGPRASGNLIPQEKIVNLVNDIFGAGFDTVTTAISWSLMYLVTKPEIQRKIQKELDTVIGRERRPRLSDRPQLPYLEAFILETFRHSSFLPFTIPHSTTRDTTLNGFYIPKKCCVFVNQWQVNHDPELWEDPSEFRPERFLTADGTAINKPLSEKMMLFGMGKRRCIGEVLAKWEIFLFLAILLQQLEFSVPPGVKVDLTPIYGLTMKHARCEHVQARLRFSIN
In general, AC50 refers to the concentration giving half of the maximal activity seen. As for `CCOC(=O)[C@@H]1[C@@H]2c3ccccc3-c3ccccc3[C@H]2C[C@H]1O`, the AC50 is 631 nM (active).
With `CC(C)CCC[C@@H](C)[C@@H]1CC[C@@H]2[C@H]3CC[C@H]4C[C@@H](N)CC[C@@]4(C)[C@@H]3CC[C@]21C`, the activity, negative = inhibition was 3.33% [at 11.4 µM].
On the same count and under the same terms, next, `Cn1c(O)c(C(c2ccccn2)c2c(O)n(C)c(=S)n(C)c2=O)c(=O)n(C)c1=S`: 3.65%; `CN1CCc2cc3c(cc2[C@@H]1O)OCO3`: -10.2% [at 25.6 µM].
As to `C/C(O)=C(/C#N)C(=O)Nc1cc(Br)ccc1Br`, the AC50 was 2510 nM (active).
With `C/C(=C\c1ccc(N(C)C)cc1)[N+](=O)[O-]`, the AC50 is 1410 nM (active).
With `C[C@@]12CC[C@H](O)C[C@@H]1CC[C@@H]1[C@@H]2CC[C@@]2(C)[C@@H](C3=CC(=O)OC3)[C@H](O)C[C@]12O`, the activity, negative = inhibition was -18.3% [at 11.4 µM].
The same measure, in the same setting: for `CCNC(=S)NC1CC2CCCC(C1)N2Cc1ccco1` (configuration not stated) the value was 0.456%.
With `Cc1cc(C)c(-n2c(O)c(C=NCCN3CCOCC3)c(=O)[nH]c2=O)c(C)c1`, the “activity, negative = inhibition” value is -0.0514%.
The same measure, in the same setting: next, `N[C@@H](Cc1cc(Br)c(O)c(Br)c1)C(=O)O`: -2.84% [at 11.4 µM]; `COc1cc2cc(c1Cl)N(C)C(=O)C[C@H](OC(=O)C(C)C)[C@]1(C)O[C@@H]1[C@@H](C)[C@H]1C[C@](O)(NC(=O)O1)[C@@H](OC)/C=C\C=C(\C)C2`: -7.72% [at 11.4 µM].
Same read-out and setting: for `C[C@H](N)Cc1c[nH]c2ccc(O)cc12` the value was -15.7%; for `C=C1[C@@H]2CC[C@H]3[C@@]4(C)C[C@@H](O[C@@H]5O[C@H](CO)[C@H](OS(=O)(=O)O)[C@@H](OS(=O)(=O)O)[C@@H]5OC(=O)CC(C)C)C[C@@H](C(=O)O)[C@H]4CC[C@@]3(C2)[C@H]1O`, -10.2% [at 25.6 µM]; for `Cn1c(=O)c2[nH]cnc2n(C)c1=O.[CH2-][C@H](Cc1cccc2cc(C(=O)O)c(=O)oc12)OC.[Hg].[OH-]`, -15.3% [at 11.4 µM].
On the same count and under the same terms, next, `O=[As](O)(O)c1ccc2nc3cc([As](=O)(O)O)ccc3nc2c1`: -15.1% [at 11.4 µM].
Turning to `NC(N)=NCCN=C(N)N`, the “activity, negative = inhibition” value was -17.5% [at 11.4 µM].
For the molecule `COc1ccc2c(c[n+](C)c3c4cc5c(cc4ccc23)OCO5)c1OC`, the AC50 is 10000 nM (active).
Regarding `O=C(O)[C@H]1[C@H](C(=O)O)[C@H]2CC[C@@H]1O2`, the “activity, negative = inhibition” value was 2.38%.
The same measure, in the same setting: next, `CCN(CC)CCn1ncc2c(N)ncnc21`: -6.04% [at 11.4 µM]; `CC[C@H](CO)NC(=O)[C@@H]1C=C2c3cccc4c3c(cn4C)C[C@@H]2N(C)C1`: -14.7%.
On to `C[C@@]12CC[C@@H]3[C@H](CCC4=CC(=O)CC[C@]43C)[C@@H]1CC[C@@H]2C(=O)Cn1cnc2c(=S)nc[nH]c21`, for which the activity, negative = inhibition is -15.8% [at 11.4 µM].
Still for that read-out and setting: for `CC[C@H]1CN2CC[C@@H]1C[C@H]2[C@@H](O)c1ccnc2ccc(OC)cc12` the value was -5.06% [at 25.6 µM]; for `Cc1ncc([N+](=O)[O-])n1CCN=[N+]=[N-]`, -9.71% [at 11.4 µM].
For the molecule `Oc1ccc2c3c1O[C@H]1c4[nH]c5ccccc5c4C[C@]4(O)[C@H](C2)N(CC2CC2)CC[C@@]314`, the “activity, negative = inhibition” value is -1.2%.
Take `CS(=O)(=O)N1CCCC(C(=O)N2CCC3(CC2)OCCO3)C1` (configuration not stated): the “activity, negative = inhibition” value was -9.06%.
In the case of `CCN(CC)C1=NC(=[N+](CC)CC)c2ccccc21`, the AC50 was 15800 nM (active).
In the case of `O=c1c(O)c(-c2cc(O)c(O)c(O)c2)oc2cc(O)cc(O)c12`, the AC50 is 2000 nM (active).
Regarding `Oc1cccc2cccnc12`, the activity, negative = inhibition is -20% [at 11.4 µM].
The same measure, in the same setting: next, `c1ccc(CN2CCC3(CCNCC3)CC2)cc1`: -13.6%; `Nc1nc(N)c2nc(CNc3ccc(C(=O)N[C@H](CCC(=O)O)C(=O)O)cc3)cnc2n1`: -19.4%.
As for `O=C1c2ccccc2-c2cc([N+](=O)[O-])c([N+](=O)[O-])cc21`, the AC50 is 251 nM (active).
As to `Ic1cncc(OC[C@@H]2CCN2)c1`, the AC50 was 398 nM (active).
As for `NC[C@@H](O)CSP(=O)(O)O`, the activity, negative = inhibition is -2.54% [at 11.4 µM].
The same measure, in the same setting: next, `N=C(N)c1ccc(-c2ccc(-c3ccc(C(=N)N)cc3)o2)cc1`: -1.35% [at 11.4 µM].
For `COC1=CC(=O)O[C@@H](/C=C\c2ccccc2)C1`, the AC50 is 3160 nM (active).
With `Cc1nnc2ccc(-c3cccc(C(F)(F)F)c3)nn12`, the AC50 is 79.4 nM (active).
For the molecule `COc1ccc(C(=O)NC2CC3CCCC(C2)N3CC(C)C)cc1OC` (configuration not stated), the “activity, negative = inhibition” value was -14%.
Consider `NCC[Se][Se]CCN`, for which the AC50 is 3160 nM (active).
Regarding `COC(=O)[C@H]1[C@H](c2ccccc2)C(=O)[C@@]2(O)c3ccccc3O[C@@]12c1ccccc1`, the “activity, negative = inhibition” value is -5.65% [at 11.4 µM].
For `COC(=O)[C@H]1[C@@H](c2ccccc2)[C@@]2(c3ccccc3)Oc3ccccc3[C@@]1(O)[C@@H]2O`, the activity, negative = inhibition was 4.61% [at 11.4 µM].
Turning to `C[C@@H]1O[C@H](O[C@@H]2C=C3CC[C@H]4[C@@H](CC[C@]5(C)[C@@H](c6ccc(=O)oc6)CC[C@]45O)[C@@]3(C)CC2)[C@@H](O)[C@H](O)[C@@H]1O`, the “activity, negative = inhibition” value is -2.13% [at 25.6 µM].
Turning to `COc1ccc(C(=O)c2c(C)n(CCN3CCOCC3)c3cc(I)ccc23)cc1`, the AC50 is 15800 nM (active).
For `C1C[C@@H]2CN(CCCN3CCOCC3)[C@@H](C1)O2`, the “activity, negative = inhibition” value is -10.8% [at 11.4 µM].
Still for that read-out and setting: next, `N[C@H](CCCCCP(=O)(O)O)C(=O)O`: -15.1%.
Regarding `C(#CCN1CCCC1)CN1CCCC1`, the activity, negative = inhibition was 1.87% [at 25.6 µM].
On the same count and under the same terms, for `CCCN1CCC[C@H](c2cccc(C#N)c2)C1` the value was -12.2%; for `CC1(C)[C@@H]2CC[C@]1(C)CN(CCC[N+](C)(C)C)C2`, -6.81% [at 2.29 µM]; for `CCC[C@@](C)(COC(N)=O)COC(=O)NC(C)C`, 0.255% [at 25.6 µM].
Regarding `CC[C@H]1CN2CCc3cc(OC)c(OC)cc3[C@H]2C[C@@H]1C[C@H]1NCCc2c1[nH]c1ccc(O)cc21`, the activity, negative = inhibition was -7.35% [at 11.4 µM].
The same measure, in the same setting: next, `C=C1CC[C@H](O)C/C1=C/C=C1\CCC[C@]2(C)[C@H]1CC[C@H]2[C@@H](C)CCCC(C)C`: -3.1% [at 25.6 µM]; `C[N+]1(C)CCc2cc3c(cc2[C@@H]1[C@@H]1OC(=O)c2c1ccc1c2OCO1)OCO3`: -11.3%.
For the molecule `COc1ccc2[nH]c(C(=O)c3ccccc3)cc2c1`, the AC50 was 100 nM (active).
On to `O=c1[nH]c(=O)n(CCC2=CCCCC2)c(O)c1C=Nc1cccc(F)c1`, for which the “activity, negative = inhibition” value was -0.302%.
The same measure, in the same setting: for `c1cncc(CNCCN2CCNCC2)c1` the value was 6.05% [at 11.4 µM]; for `O=C(Oc1ccccc1)N1CCC2(CCCN(C(c3ccccc3)c3ccccc3)C2)CC1`, 6.99%; for `NCCCN1CCN(c2ccccc2)CC1`, -15.9% [at 11.4 µM].
Regarding `CCN1C[C@]2(COC)CC[C@H](O)[C@@]34[C@@H]5C[C@H]6[C@@H](OC)[C@H]5[C@](O)(C[C@@H]6OC)[C@@](O)([C@@H](OC)[C@H]23)[C@@H]14`, the “activity, negative = inhibition” value was 0.799% [at 25.6 µM].
Still for that read-out and setting: for `CS(=O)(=O)N1CCC2(CC1)CN(Cc1ccncc1)C2` the value was -10.1%.
For `CC(C)CNC(=S)NC1CC2CCCC(C1)N2Cc1ccco1` (configuration not stated), the “activity, negative = inhibition” value was 4.27%.
As to `CC(C)c1ccc(C(O)(C(=O)O)c2ccc(C(C)C)cc2)cc1`, the “activity, negative = inhibition” value is -8.75% [at 11.4 µM].
On to `COc1c2c(cc3c1OCO3)CCN(C)C2`, for which the AC50 is 2000 nM (active).
For the molecule `CCCC(CCC)C(=O)O`, the “activity, negative = inhibition” value was -4.79%.
On the same count and under the same terms, next, `CS(=O)(=O)O[C@H]1CN2CCC1CC2`: -18.7% [at 11.4 µM].
With `Clc1cncc(N2CCNCC2)n1`, the AC50 is 2000 nM (active).
In the case of `CN1CCN(c2cc(N3CCCC3)c([N+](=O)[O-])cc2F)CC1`, the AC50 is 355 nM (active).
Consider `N[C@H](Cc1ccc2oc3cc(=O)c4ccccc4c-3nc2c1)C(=O)O`, for which the AC50 was 1260 nM (active).
For `C=CCn1c(O)c(C(CC)=NC2CC2)c(=O)[nH]c1=O`, the AC50 is 708 nM (active).
In the case of `CN(C)C(=O)Oc1cc(OC(=O)N(C)C)cc([C@@H](O)CNC(C)(C)C)c1`, the activity, negative = inhibition is -3.04% [at 25.6 µM].
As for `COc1cc(N)c(Cl)cc1C(=O)N[C@@H]1CN2CCC1CC2`, the AC50 entry is “inactive”.
Still for that read-out and setting: for `Cc1cccc([C@H](C)c2cnc[nH]2)c1C` the value was 158 nM (active).
On to `Cc1cc(C(C)(C)C)cc(C)c1CC1=NCCN1`, for which the activity, negative = inhibition is -8.4% [at 25.6 µM].
Still for that read-out and setting: next, `O=C(Cn1ncc2ccsc2c1=O)N1CCC2(CC1)OCCO2`: -10%.
As for `CN(C)CCOC(=O)COc1ccc(Cl)cc1`, the AC50 is 10000 nM (active).
For `CCS(=O)(=O)Nc1cccc(C(=C2CCCCC2)c2cnc[nH]2)c1`, the AC50 was 316 nM (active).
As for `COC(=O)c1cc2c(cn1)[nH]c1ccccc12`, the AC50 was 631 nM (active).
In the case of `COC1=C[C@H]2C3=C([C@H]2C1=O)[C@H](NC(C)=O)CCc1cc(OC)c(OC)c(OC)c13`, the activity, negative = inhibition is -7.51% [at 25.6 µM].
On the same count and under the same terms, next, `CN(C(=O)Cc1ccc(Cl)c(Cl)c1)[C@@H](CN1CCCC1)c1cccc(OCC(=O)O)c1`: 2.92%; `COc1cc2c(cc1OC)[C@H](C)NCC2`: -1.22% [at 25.6 µM].
In the case of `NC[C@H](O)c1cc(O)c(O)cc1F`, the “activity, negative = inhibition” value is -15.4%.
On the same count and under the same terms, next, `CCCN(CCC)C(=O)Cc1c(-c2ccc(Cl)cc2)nc2c(Cl)cc(Cl)cn12`: -10.1%; `CC1=C2C(=O)[C@@H]3[C@@H](CC=C4C[C@@H](O)CC[C@@]43C)[C@H]2CC[C@@]12O[C@H]1C[C@H](C)CN[C@H]1[C@@H]2C`: -16.8% [at 11.4 µM]; `O=C(Oc1ccccc1)N1CCC2(CCCN(Cc3nccs3)C2)CC1`: 1.1%.
Consider `COc1ccc(Cl)cc1NC(=O)NCCCl`, for which the AC50 was 2820 nM (active).
On the same count and under the same terms, next, `CCCn1c(C)c(C(=O)c2ccc3ccccc3c2)c2ccccc21`: 6310 nM (active).
In the case of `O=P(O)(O)CCP(=O)(O)O`, the activity, negative = inhibition is 0.113% [at 11.4 µM].
As for `CNC[C@H](O)c1ccc(OC(=O)C(C)(C)C)c(OC(=O)C(C)(C)C)c1`, the activity, negative = inhibition is -15% [at 25.6 µM].
Regarding `CC(C)Oc1cccnc1N(C)C1CCN(Cc2ccccc2)CC1`, the “activity, negative = inhibition” value was 9.93%.
